Experiment [1] is described as follows: inhibitors of TNFa-induced NFkB p65 translocation, primary screen, imaging, HUVEC, MLSMR starter and 10KST1 sets (AID 438;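 active = inhibition above 20% together with a positive visual image hit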;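 also: compound added about 3h40 before a 20 min TNFalpha stimulation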;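 as to inhibition: signal is the nuclear over cytoplasmic p65 intensity ratio per well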). As to conditions: HUVEC TNFa-induced p65 nuclear translocation; cell count: measured here: nuclei count (cytotoxicity indicator), at 2.08 µM; inhibition: at 2 µM, stronger effect = higher value, 0% TNFa-plus-vehicle, 100% no-TNFa wells.
Experiment [2] is described as follows: reduction of polyQ htt aggregates in cells – imaging, exon1htt(103Q)mCFP cells, high-content imaging, primary screen (AID 483;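 active = visual image review flags a hit and inhibition of aggregation exceeds 20%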;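 also: compound exposure lasted 3 days before fixation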;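 as to nuclei count: percent of the per-plate median nuclei count of sample wells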). As to conditions: exon1htt(103Q)mCFP cell line, aggregate imaging, at 2 µM; inhibition of aggregation: stronger effect = higher value; nuclei count: measured here: cell count, toxicity.
The nature of experiment [3]: endothelial E-selectin expression blockers – imaging, HUVEC, immunofluorescence, MLSMR starter and 10KST1 sets, primary screen (AID 487).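 As to inhibition: signal is fraction of cell area covered by stained E-selectin grains.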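 As to nuclei count: 100% = median nuclei count of all wells on the same plate.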 As to conditions: HUVEC TNFalpha-induced E-selectin immunofluorescence imaging, at 2 µM; inhibition: stronger effect = higher value; nuclei count: measured here: cell number, toxicity.
The target of experiment [4] is Voltage-gated potassium channel subunit beta-2 (Rattus norvegicus) (UniProt P62483). Kind of experiment: inhibitors of rat Kvbeta2 reductase activity – biochemical, NADPH fluorescence, primary screen (AID 622;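 active = fluorescence slope higher than the sample average by over 3 SD, cut at about -0.22 in these data, passing the limit was not always enough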;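 also: slope of raw intensity against log time taken from 70 to 1610 s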). As to conditions: recombinant KvBeta, 4-cyanobenzaldehyde reduction, at 10 µM, stronger effect = higher value.
Voltage-gated potassium channel subunit beta-2 (Rattus norvegicus), sequence (P62483 whole entry, looked up): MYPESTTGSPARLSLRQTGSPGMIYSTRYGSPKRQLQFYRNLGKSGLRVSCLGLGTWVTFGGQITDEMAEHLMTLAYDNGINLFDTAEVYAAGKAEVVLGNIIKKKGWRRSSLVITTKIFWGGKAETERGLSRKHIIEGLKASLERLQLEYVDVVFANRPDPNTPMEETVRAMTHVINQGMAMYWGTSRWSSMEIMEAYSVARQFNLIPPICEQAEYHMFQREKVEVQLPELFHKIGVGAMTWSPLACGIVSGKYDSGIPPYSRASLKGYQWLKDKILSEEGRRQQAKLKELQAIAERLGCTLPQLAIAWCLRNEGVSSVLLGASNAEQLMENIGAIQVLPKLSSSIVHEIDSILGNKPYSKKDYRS
The target is the same in experiment [5]. The experiment in a line: enhancers of rat Kvbeta2 NADPH turnover – biochemical, NADPH fluorescence, primary screen (AID 623;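 active = NADPH fluorescence slope more negative than the mean of all samples by about 3 SD, 99.7% confidence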;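 also: fluorescence intensity change per second fitted from 20 to 320 s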). Particulars: Recombinant KvBeta, NADPH fluorescence decrease slope, 10 min; at 10 µM; stronger effect = lower value.
Experiment [6] concerns the target Alpha-2C adrenergic receptor (Homo sapiens) (UniProt P18825). The experiment in a line: compounds altering alpha2C-coupled GIRK flux – cell-based, HEK293 alpha2C/GIRK1/2, thallium flux, primary screen (AID 624;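 active = fluorescence slope after compound addition differing from the mean of all screened samples at 99.7% confidence, in either direction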;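 also: slope of fluorescence ratio to pre-addition baseline per second over 15 to 24 s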). As to conditions: thallium flux BTC fluorescence, at 10 µM, actives lie on both sides.
Experiment [7] in a line: blockers of RIG-like receptor reporter activation – cell-based, Sendai virus stimulus, luciferase, 10K MLSCN set, TLR/RLR signaling modifier project, primary screen (AID 602276;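 active = inhibition at or above 50% at 10 µM; inactive = inhibition below 50%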;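 also: firefly luciferase from ISG56 promoter only with Renilla not read in this screen; 0% = Sendai virus plus DMSO and 100% = medium plus DMSO without virus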). Particulars: HEK293 RL24 IRF3 luciferase reporter, at 10 µM, stronger effect = higher value. For orientation: Reporter assays use an easily measured gene product as a stand-in for the process of interest.
The nature of experiment [8]: TLR3 IRF3 reporter activation blockers – cell-based, poly I:C stimulus, luciferase, 10K MLSCN set, primary screen (AID 602277;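 active = inhibition of the reporter signal at or above 50%; inactive = inhibition below 50%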). Particulars: HEK293-TLR3 RL24 IRF3 luciferase reporter, at 10 µM, stronger effect = higher value.

Data on 14 compounds can be found in PubChem BioAssay.

Calls of active or inactive are those of the source.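 The calls were made as follows, unless noted: active = visually confirmed hit in the image check and inhibition above 20%; inconclusive = visually confirmed hit but inhibition not above 20%; inactive = no visual hit in the image check.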

Alpha-2C adrenergic receptor (Homo sapiens), sequence (P18825 whole entry, looked up): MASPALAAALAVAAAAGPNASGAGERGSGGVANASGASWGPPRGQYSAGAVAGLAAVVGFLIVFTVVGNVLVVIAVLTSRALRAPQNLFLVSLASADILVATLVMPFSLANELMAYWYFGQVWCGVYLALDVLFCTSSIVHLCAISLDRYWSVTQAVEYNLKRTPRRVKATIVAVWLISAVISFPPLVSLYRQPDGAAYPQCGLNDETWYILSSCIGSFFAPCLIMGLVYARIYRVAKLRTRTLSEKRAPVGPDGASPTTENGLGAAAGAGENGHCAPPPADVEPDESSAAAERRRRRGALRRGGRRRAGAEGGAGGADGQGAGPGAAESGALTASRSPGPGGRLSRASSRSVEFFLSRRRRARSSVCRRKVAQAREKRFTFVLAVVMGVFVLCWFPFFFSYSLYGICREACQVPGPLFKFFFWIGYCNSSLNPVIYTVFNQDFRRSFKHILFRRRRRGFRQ

With `COc1ccc(NC(=O)C2CCCCN2S(=O)(=O)c2ccc(F)cc2)cc1` (centres undefined), the cell count in experiment [1] came out at 630. Moreover, the inhibition (in general, the relative decrease from the control value, in per cent) in experiment [1] is 3.7% (inactive); in experiment [3] it was -67.7% (inactive); in experiment [7], 15.6% (inactive); in experiment [8], 42.2% (inactive). For the same compound, in experiment [2], the inhibition of aggregation is 27.3% (inactive). Moreover, the nuclei count in experiment [2] was 76.6%; in experiment [3], 105%. For the same compound, the fluorescence slope in experiment [4] is -0.584 (inactive). The NADPH fluorescence slope in experiment [5] was -2.4e-05 (inactive). Further, in experiment [6], the slope was 0.00664 (inactive).
As to `CC1CCc2c(sc3c2C2=NS(=O)(=O)CCN2C=N3)C1` (centres undefined), the cell count in experiment [1] turned out to be 188. Further, the inhibition in experiment [1] is 2.9% (inactive); in experiment [3] it was -5.5% (inactive); in experiment [7] it was 11.9% (inactive); in experiment [8] it was 33.3% (inactive). In addition, in experiment [2], the inhibition of aggregation is 2.7% (inactive). The nuclei count in experiment [2] turned out to be 87.1%; in experiment [3], 108%. Besides, the fluorescence slope in experiment [4] was -0.582 (inactive). Also, in experiment [5], the NADPH fluorescence slope is -6.8e-05 (inactive). Moreover, the slope in experiment [6] was 0.00732 (inactive).
Regarding `CCCCn1c(SCC(=O)OCC)nc2c1c(=O)[nH]c(=O)n2C`, the cell count in experiment [1] was found to be 611. In addition, the inhibition in experiment [1] is -0.3% (inactive); in experiment [3] it was 7.7% (inactive); in experiment [7] it was 13.7% (inactive); in experiment [8], 21.6% (inactive). The inhibition of aggregation in experiment [2] is 5.2% (inactive). Moreover, the nuclei count was 97.5% in experiment [2] and 84.3% in experiment [3]. The fluorescence slope in experiment [4] is -0.499 (inactive). The NADPH fluorescence slope in experiment [5] was -2.6e-05 (inactive). In addition, the slope in experiment [6] was 0.00682 (inactive).
With `CSc1cccc(NC(=O)CN(C)S(=O)(=O)c2ccccc2)c1`, the cell count in experiment [1] was 407. Further, the inhibition was 4.6% (inactive) in experiment [1], -183% (inactive) in experiment [3], 6.98% (inactive) in experiment [7] and -6.52% (inactive) in experiment [8]. Moreover, the inhibition of aggregation in experiment [2] was -0.4% (inactive). For the same compound, the nuclei count in experiment [2] came out at 103%; in experiment [3] it was 111%. Further, the fluorescence slope in experiment [4] is -0.406 (inactive). For the same compound, the NADPH fluorescence slope in experiment [5] is -3.2e-05 (inactive). Moreover, the slope in experiment [6] is 0.00611 (inactive).
As to `CC1=C(C(=O)Nc2ccccc2C)C(c2ccc(C)o2)N2C(=O)CSC2=N1` (centres undefined), in experiment [1], the cell count turned out to be 642. In addition, the inhibition in experiment [1] is -16.7% (inactive); in experiment [3] it was -5.9% (inactive); in experiment [7] it was 16.5% (inactive); in experiment [8] it was 21.5% (inactive). The inhibition of aggregation in experiment [2] is 0% (inactive). Moreover, the nuclei count in experiment [2] came to 106%; in experiment [3], 95.6%. Besides, the fluorescence slope in experiment [4] was -0.44 (inactive). Moreover, the NADPH fluorescence slope in experiment [5] is -1.8e-05 (inactive). Besides, in experiment [6], the slope is 0.00436 (inactive).
Consider `COc1ccc(OCC(=O)Nc2ccc(N3CCOCC3)c(Cl)c2)cc1`, for which, in experiment [1], the cell count worked out at 651. For the same compound, the inhibition is 7.5% (inactive) in experiment [1], -144% (inactive) in experiment [3], 10.5% (inactive) in experiment [7] and 5.62% (inactive) in experiment [8]. Further, the inhibition of aggregation in experiment [2] was -18.9% (inactive). Moreover, the nuclei count in experiment [2] came out at 101%; in experiment [3], 109%. The fluorescence slope in experiment [4] was -0.488 (inactive). Besides, in experiment [5], the NADPH fluorescence slope is -1.5e-05 (inactive). Moreover, the slope in experiment [6] was 0.00692 (inactive).
`O=C(OCc1nnc(-c2ccccc2)o1)c1ccc2ccccc2n1`: the cell count in experiment [1] came to 457. Further, the inhibition is -3.1% (inactive) in experiment [1], -165% (inactive) in experiment [3], -29.8% (inactive) in experiment [7] and -34.4% (inactive) in experiment [8]. Further, the inhibition of aggregation in experiment [2] was -11.6% (inactive). The nuclei count was 95.8% in experiment [2] and 106% in experiment [3]. Moreover, in experiment [4], the fluorescence slope is -0.565 (inactive). Moreover, the NADPH fluorescence slope in experiment [5] is 7e-05 (inactive). Further, the slope in experiment [6] is 0.00433 (inactive).
As to `O=C(COc1ccccc1)Nc1ccccc1N1CCN(c2ccccc2)CC1`, in experiment [1], the cell count worked out at 672. In addition, the inhibition in experiment [1] was 10.8% (inactive); in experiment [3], -71.5% (inactive); in experiment [7] it was 16.7% (inactive); in experiment [8], 3.18% (inactive). Moreover, the inhibition of aggregation in experiment [2] is -7.4% (inactive). Moreover, the nuclei count in experiment [2] was determined as 84.2%; in experiment [3] it was 110%. For the same compound, the fluorescence slope in experiment [4] was -0.609 (inactive). The NADPH fluorescence slope in experiment [5] is -3.5e-05 (inactive). The slope in experiment [6] was 0.00412 (inactive).
With `COc1cccc(OCCn2ccnc2)c1`, in experiment [1], the cell count stood at 305. In addition, the inhibition was -6.6% (inactive) in experiment [1], -24.7% (inactive) in experiment [3], -8.26% (inactive) in experiment [7] and -3.22% (inactive) in experiment [8]. In addition, the inhibition of aggregation in experiment [2] is 9.6% (inactive). Moreover, the nuclei count in experiment [2] turned out to be 82.1%; in experiment [3], 120%. Besides, the fluorescence slope in experiment [4] is -0.422 (inactive). Also, the NADPH fluorescence slope in experiment [5] is 2e-05 (inactive). For the same compound, the slope in experiment [6] was 0.00692 (inactive).
Regarding `CN(C)CCNc1oc(-c2ccccc2F)nc1C#N`, the cell count in experiment [1] is 648. Moreover, the inhibition is 7.1% (inactive) in experiment [1], -40% (inactive) in experiment [3], 0.672% (inactive) in experiment [7] and 34.3% (inactive) in experiment [8]. Further, the inhibition of aggregation in experiment [2] is -11.1% (inactive). Also, the nuclei count was determined as 110% in experiment [2] and 116% in experiment [3]. Further, the fluorescence slope in experiment [4] was -0.062 (active). Moreover, the NADPH fluorescence slope in experiment [5] was 9.2e-06 (inactive). Further, in experiment [6], the slope was 0.00579 (inactive).
Take `CCOC(=O)Cn1c(CN2CCOCC2)nc2c1c(=O)[nH]c(=O)n2C`: in experiment [1], the cell count was 507. The inhibition is -1% (inactive) in experiment [1], -6% (inactive) in experiment [3], 15.2% (inactive) in experiment [7] and 27.7% (inactive) in experiment [8]. Moreover, the inhibition of aggregation in experiment [2] was -19.1% (inactive). Also, the nuclei count in experiment [2] was determined as 102%; in experiment [3], 118%. Also, the fluorescence slope in experiment [4] was -0.601 (inactive). Moreover, the NADPH fluorescence slope in experiment [5] was -4.7e-05 (inactive). Further, the slope in experiment [6] was 0.00569 (inactive).
In the case of `CCOc1ccc(N(CC(=O)Nc2ccc(F)c(F)c2)S(=O)(=O)c2c(C)noc2C)cc1`, the cell count in experiment [1] stood at 758. In addition, the inhibition in experiment [1] was -0.6% (inactive); in experiment [3] it was -35.5% (inactive); in experiment [7], 13% (inactive); in experiment [8], 30.3% (inactive). Further, the inhibition of aggregation in experiment [2] is 25.8% (inactive). For the same compound, the figures for the nuclei count in experiment [2] and in experiment [3] were 130% and 109%, respectively. The fluorescence slope in experiment [4] is -0.521 (inactive). Further, in experiment [5], the NADPH fluorescence slope is -4.9e-05 (inactive). Besides, the slope in experiment [6] was 0.00774 (inactive).
`COc1cc(Cn2c(-c3nonc3N)nc3ccccc32)ccc1C`: the cell count in experiment [1] was found to be 329. The inhibition in experiment [1] is -1.5% (inactive); in experiment [3] it was -20.1% (inactive); in experiment [7] it was 29.4% (inactive); in experiment [8], 53.2% (active). Further, the inhibition of aggregation in experiment [2] was -18.3% (inactive). In addition, the nuclei count came to 65% in experiment [2] and 99.4% in experiment [3]. Further, in experiment [4], the fluorescence slope was -0.591 (inactive). Also, the NADPH fluorescence slope in experiment [5] was -1.7e-05 (inactive). Also, the slope in experiment [6] was 0.00556 (inactive).
As to `COCCCNC(=O)CCCn1c(=O)c2ccccc2n(CC(=O)Nc2c(C)cccc2C)c1=O`, the cell count in experiment [1] was 709. Besides, the inhibition was -4.7% (inactive) in experiment [1], -64% (inactive) in experiment [3], 8.62% (inactive) in experiment [7] and 32.1% (inactive) in experiment [8]. The inhibition of aggregation in experiment [2] was -15.7% (inactive). The nuclei count in experiment [2] was 105%; in experiment [3] it was 99.1%. Further, the fluorescence slope in experiment [4] is -0.505 (inactive). For the same compound, in experiment [5], the NADPH fluorescence slope is 2.2e-05 (inactive). In addition, in experiment [6], the slope was 0.00674 (inactive).
